Reference: the supplement of paper PMC12636033
± gives the standard deviation of the averaged measurements. In all, about 33,000 sequences were measured (“E-score (rank enrichment, -0.5 to 0.5)”: median about -0.0043, highest 2% from about 0.24 on). The sample holds the highest values, similar sequences and a random draw of the others, so the mix is not that of the screen.

System: 2Sp-muMax20 (muMax20 with two 2,6-bis(methyl)pyridine Cys staples)
Test: PBM 8-mer E-score (E-score (rank enrichment, -0.5 to 0.5)); higher = stronger preferential binding
Description: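 Protein binding microarray (universal PBM chip covering all 10-mers in fixed probe flanks) with chemically synthesized human Max(13-93) bHLH-LZ analogs (not full-length Max) bearing noncanonical residues (hArg, Tha, Aib, Nle at 65) and aromatic Cys staples. Read-out per 8-mer (and its reverse complement): E-score (rank-based enrichment, -0.5 to 0.5) and Z-score of median probe intensity.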

Sequence	PBM 8-mer E-score
GTACGTAA	0.101 ± 0.075
ATTACATA	0.0685 ± 0.037
CGAATCAG	-0.0839 ± 0.076
TATAGAGA	-0.0265 ± 0.04
AACTCAAA	0.172 ± 0.036
AACGACTA	0.0385 ± 0.073
AAAATAGC	-0.0165 ± 0.011
ACCGCACT	-0.193 ± 0.07
ATGTAATC	0.236 ± 0.023
CAAGGCTG	-0.037 ± 0.11
ATAAAAGG	0.0278 ± 0.023
GTTAAATA	0.296 ± 0.026
ACCCCACT	0.183 ± 0.027
ACTAAATC	-0.0199 ± 0.085
CTGTGAAA	-0.00932 ± 0.11
AATATATT	0.2823 ± 0.0018
GCTTTTTA	0.303 ± 0.013
AGTATATG	0.125 ± 0.12
ACCCCTAT	0.267 ± 0.044
GACATGAC	0.00058 ± 0.047
ATGGGGTC	0.0299 ± 0.041
GCCAGAGC	-0.206 ± 0.099
ACGTGTTA	0.352 ± 0.0043
ATCTTATC	0.0505 ± 0.042
AAAAATAT	0.244 ± 0.024

Sequence	PBM 8-mer E-score
GGATAAAA	0.0526 ± 0.098
CGCGCTGA	0.00249 ± 0.09
TAATATGA	0.135 ± 0.072
ACCCCAAG	0.167 ± 0.067
CTGCTCGC	-0.104 ± 0.0046
TCACCCAA	0.143 ± 0.0019
AAAATGCA	0.145 ± 0.012
AATGTTAC	0.0165 ± 0.1
TAGTTATA	0.255 ± 0.0097
AAATAACA	0.182 ± 0.057
GTGTATTA	0.239 ± 0.069
AATATAAG	0.249 ± 0.07
ATCGTAAA	0.159 ± 0.07
CCACGTGA	0.358 ± 0.053
ATGGCTGG	-0.00368 ± 0.018
CAACGGCC	-0.302 ± 0.033
CGCTCCTA	-0.177 ± 0.024
CAGCTGGC	0.00279 ± 0.062
GAATACGC	0.0401 ± 0.069
CCAATTGC	0.108 ± 0.012
ACATAGGA	0.102 ± 0.044
GTTCTCTA	-0.185 ± 0.098
CCAAACTA	0.241 ± 0.0054
AACGCGAG	0.0185 ± 0.046
TATATTAA	0.211 ± 0.059

Sequence	PBM 8-mer E-score
AATTTGGT	-0.00788 ± 0.03
CATGCGCA	0.109 ± 0.18
ATTACCCC	0.169 ± 0.065
ACCCAGCA	-0.107 ± 0.015
CCCGTGAC	-0.0332 ± 0.029
GTATATCA	0.0652 ± 0.016
CCTCCCAA	0.0742 ± 0.037
ATTATAAC	0.247 ± 0.041
CGTAACGA	0.0392 ± 0.11
CGGAATAC	-0.144 ± 0.035
GCGGCAGA	-0.228 ± 0.049
ACCAAAGC	0.0731 ± 0.02
ACATAGAC	0.115 ± 0.034
CCACACTC	0.00608 ± 0.081
ATGTACTA	0.258 ± 0.061
TTACATAA	0.259 ± 0.0094
AGGCTAGA	-0.144 ± 0.033
ATGCGCAG	0.0186 ± 0.025
CACATATA	0.328 ± 0.021
ATCATGTA	0.113 ± 0.059
AATGGGTC	-0.00791 ± 0.0086
GAAATGTA	0.0185 ± 0.077
ATTACTAG	-0.00656 ± 0.053
AGTGGTAA	0.0408 ± 0.025
CCAACTCA	-0.0281 ± 0.11

Sequence	PBM 8-mer E-score
ATTTTCAC	0.0326 ± 0.0074
TAACGACA	0.087 ± 0.0014
TAGGGACA	-0.0107 ± 0.063
CCTAAATA	0.125 ± 0.0015
AACGTCCA	-0.012 ± 0.044
ACACTTCG	-0.0252 ± 0.098
CACGCGCA	0.0178 ± 0.093
GTTGTTTA	0.247 ± 0.0077
CCCAACAA	0.177 ± 0.0058
CCGCTGGA	-0.157 ± 0.04
CATGCTTC	0.244 ± 0.013
CCATATAA	0.0911 ± 0.065
ATATGAGC	0.148 ± 0.011
ATTACCCA	0.288 ± 0.037
AGGATCAA	-0.0715 ± 0.043
CACGCGGC	0.299 ± 0.034
ACAAGTGT	-0.0219 ± 0.043
GTATTGGA	0.0561 ± 0.061
AGGCACTC	-0.155 ± 0.0063
AAACGGCT	-0.108 ± 0.055
TGCCCCCA	-0.0389 ± 0.018
CATGATAG	0.0923 ± 0.043
TATGCGCA	0.267 ± 0.026
ATAAAACG	0.145 ± 0.057
AGAAATCT	0.0669 ± 0.11

Sequence	PBM 8-mer E-score
AATACAAT	0.0568 ± 0.04
ATAAGTTA	0.236 ± 0.025
AGTTGCAG	0.122 ± 0.058
AAGCATGC	0.309 ± 0.047
TGGGAGAA	0.0249 ± 0.058
CTGCCCAA	-0.0288 ± 0.022
AGATTGGC	-0.253 ± 0.0034
GGCGGGAA	0.0758 ± 0.012
ATCAAGAC	-0.00991 ± 0.011
ATTTGTTA	0.228 ± 0.064
GTTAATGA	0.181 ± 0.1
ATCCAGGC	-0.01 ± 0.042
GATGGGTA	0.249 ± 0.014
ACCGATCA	-0.0856 ± 0.019
CACCTCCG	-0.0614 ± 0.051
ACGAGATG	-0.00212 ± 0.067
AGTGCAAA	-0.0314 ± 0.044
ACCTTCAG	0.0376 ± 0.011
ATTATGTA	0.252 ± 0.063
AGGAGCCC	0.00737 ± 0.03
CACATGCG	0.166 ± 0.097
GAGGCGCA	0.0587 ± 0.03
ATTAATGA	0.276 ± 0.074
ATGGGGCC	-0.0651 ± 0.11
TATTAACA	0.218 ± 0.011

Sequence	PBM 8-mer E-score
AGGGCGAG	0.00325 ± 0.014
AGTAACAA	0.113 ± 0.089
AAGGTATG	0.149 ± 0.056
GAACGCAC	-0.0274 ± 0.025
AACAATTG	0.0804 ± 0.12
AATGAATC	-0.0131 ± 0.0047
ACCCCACG	0.0387 ± 0.033
CTCACGCA	0.12 ± 0.049
CACGCGAG	0.26 ± 0.025
ACTTAATA	0.156 ± 0.042
ATTGAAGG	-0.0238 ± 0.14
CCGGTCCC	-0.358 ± 0.035
GCTGTATA	0.25 ± 0.021
AACAGTAC	0.0773 ± 0.0098
AGCATGAG	0.121 ± 0.064
CTACAGCA	0.0474 ± 0.16
ATACATAT	0.258 ± 0.0069
CTATCCCC	0.0647 ± 0.044
ATGCATGG	0.13 ± 0.055
CGCCCCAA	0.3051 ± 0.0025
AATCCCCA	0.161 ± 0.02
GCTATATA	0.149 ± 0.013
CGTAATAG	0.118 ± 0.1
CATGTGGG	0.329 ± 0.026
AGTCGGGC	-0.144 ± 0.022

Sequence	PBM 8-mer E-score
AAGGCTAA	0.0957 ± 0.095
ACTGATAT	0.0652 ± 0.073
AACAAAAA	-0.0104 ± 0.045
ACTACTAT	0.146 ± 0.12
AGCATTAC	-0.0132 ± 0.0023
ATAATCTA	0.141 ± 0.07
ACAACACG	0.185 ± 0.037
GCATTATA	0.186 ± 0.059
AGCTGTGG	-0.0756 ± 0.04
TATATAAA	0.275 ± 0.019
AGTGCAAG	0.0261 ± 0.015
CATGCATC	0.081 ± 0.025
GGTACAAA	0.0427 ± 0.053
TAGCGCTA	-0.00743 ± 0.0017
CTATTTAA	-0.0484 ± 0.012
CGTTGAAC	-0.0586 ± 0.068
CAGCATGC	0.245 ± 0.055
AACATGCA	0.205 ± 0.17
CTGCATAC	0.0466 ± 0.068
CTAATTGA	-0.0167 ± 0.015
CGGGTCCC	-0.36 ± 0.051
GGCGCGTA	0.126 ± 0.013
